Reference: PubChem BioAssay
Active and inactive are the calls of the source.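 The calls were made as follows, unless noted: active = inhibition above 20% together with a positive visual image hit; inconclusive = visual image hit but inhibition not above 20%; inactive = no visual image hit.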

Legend:
[1] = inhibitors of TNFa-induced NFkB p65 translocation, primary screen, imaging, HUVEC, MLSMR starter and 10KST1 sets (AID 438); conditions: HUVEC TNFa-induced p65 nuclear translocation; cell count: measured here: nuclei count (cytotoxicity indicator), at 2.08 µM; inhibition: at 2 µM, stronger effect = higher value, 0% TNFa-plus-vehicle, 100% no-TNFa wells;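 also: compound added about 3h40 before a 20 min TNFalpha stimulation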;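 as to inhibition: signal is the nuclear over cytoplasmic p65 intensity ratio per well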
[2] = reduction of polyQ htt aggregates in cells – imaging, exon1htt(103Q)mCFP cells, high-content imaging, primary screen (AID 483;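 active = visual image review flags a hit and inhibition of aggregation exceeds 20%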;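 also: compound exposure lasted 3 days before fixation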;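 as to nuclei count: percent of the per-plate median nuclei count of sample wells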); conditions: exon1htt(103Q)mCFP cell line, aggregate imaging, at 2 µM; inhibition of aggregation: stronger effect = higher value; nuclei count: measured here: cell count, toxicity
[3] = endothelial E-selectin expression blockers – imaging, HUVEC, immunofluorescence, MLSMR starter and 10KST1 sets, primary screen (AID 487;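 active = visually confirmed hit in the image check and inhibition above 20%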;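 as to inhibition: signal is fraction of cell area covered by stained E-selectin grains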;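 as to nuclei count: 100% = median nuclei count of all wells on the same plate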); conditions: HUVEC TNFalpha-induced E-selectin immunofluorescence imaging, at 2 µM; inhibition: stronger effect = higher value; nuclei count: measured here: cell number, toxicity
[4] = biological target: Voltage-gated potassium channel subunit beta-2 (Rattus norvegicus) (UniProt P62483); assay: inhibitors of rat Kvbeta2 reductase activity – biochemical, NADPH fluorescence, primary screen (AID 622;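 active = fluorescence slope higher than the sample average by over 3 SD, cut at about -0.22 in these data, passing the limit was not always enough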;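 also: slope of raw intensity against log time taken from 70 to 1610 s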); conditions: recombinant KvBeta, 4-cyanobenzaldehyde reduction, at 10 µM, stronger effect = higher value
[5] = biological target: Voltage-gated potassium channel subunit beta-2 (Rattus norvegicus) (UniProt P62483); assay: enhancers of rat Kvbeta2 NADPH turnover – biochemical, NADPH fluorescence, primary screen (AID 623;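 active = NADPH fluorescence slope more negative than the mean of all samples by about 3 SD, 99.7% confidence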;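 also: fluorescence intensity change per second fitted from 20 to 320 s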); conditions: Recombinant KvBeta, NADPH fluorescence decrease slope, 10 min; at 10 µM; stronger effect = lower value
[6] = biological target: Alpha-2C adrenergic receptor (Homo sapiens) (UniProt P18825); assay: compounds altering alpha2C-coupled GIRK flux – cell-based, HEK293 alpha2C/GIRK1/2, thallium flux, primary screen (AID 624;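 active = fluorescence slope after compound addition differing from the mean of all screened samples at 99.7% confidence, in either direction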;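 also: slope of fluorescence ratio to pre-addition baseline per second over 15 to 24 s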); conditions: thallium flux BTC fluorescence, at 10 µM, actives lie on both sides
[7] = blockers of RIG-like receptor reporter activation – cell-based, Sendai virus stimulus, luciferase, 10K MLSCN set, TLR/RLR signaling modifier project, primary screen (AID 602276;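 active = inhibition at or above 50% at 10 µM; inactive = inhibition below 50%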;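 also: firefly luciferase from ISG56 promoter only with Renilla not read in this screen; 0% = Sendai virus plus DMSO and 100% = medium plus DMSO without virus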); conditions: HEK293 RL24 IRF3 luciferase reporter, at 10 µM, stronger effect = higher value
[8] = TLR3 IRF3 reporter activation blockers – cell-based, poly I:C stimulus, luciferase, 10K MLSCN set, primary screen (AID 602277;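 active = inhibition of the reporter signal at or above 50%; inactive = inhibition below 50%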); conditions: HEK293-TLR3 RL24 IRF3 luciferase reporter, at 10 µM, stronger effect = higher value

Voltage-gated potassium channel subunit beta-2 (Rattus norvegicus), sequence (P62483 whole entry, looked up): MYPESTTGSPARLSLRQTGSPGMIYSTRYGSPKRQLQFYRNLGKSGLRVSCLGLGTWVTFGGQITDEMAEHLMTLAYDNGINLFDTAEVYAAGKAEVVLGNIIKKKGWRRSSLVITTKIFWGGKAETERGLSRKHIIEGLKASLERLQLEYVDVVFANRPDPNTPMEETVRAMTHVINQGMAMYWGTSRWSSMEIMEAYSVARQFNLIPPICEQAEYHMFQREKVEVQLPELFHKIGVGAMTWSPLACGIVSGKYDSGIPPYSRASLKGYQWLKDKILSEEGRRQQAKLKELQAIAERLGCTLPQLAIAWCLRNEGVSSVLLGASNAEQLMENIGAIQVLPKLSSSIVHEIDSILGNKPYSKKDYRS
Alpha-2C adrenergic receptor (Homo sapiens), sequence (P18825 whole entry, looked up): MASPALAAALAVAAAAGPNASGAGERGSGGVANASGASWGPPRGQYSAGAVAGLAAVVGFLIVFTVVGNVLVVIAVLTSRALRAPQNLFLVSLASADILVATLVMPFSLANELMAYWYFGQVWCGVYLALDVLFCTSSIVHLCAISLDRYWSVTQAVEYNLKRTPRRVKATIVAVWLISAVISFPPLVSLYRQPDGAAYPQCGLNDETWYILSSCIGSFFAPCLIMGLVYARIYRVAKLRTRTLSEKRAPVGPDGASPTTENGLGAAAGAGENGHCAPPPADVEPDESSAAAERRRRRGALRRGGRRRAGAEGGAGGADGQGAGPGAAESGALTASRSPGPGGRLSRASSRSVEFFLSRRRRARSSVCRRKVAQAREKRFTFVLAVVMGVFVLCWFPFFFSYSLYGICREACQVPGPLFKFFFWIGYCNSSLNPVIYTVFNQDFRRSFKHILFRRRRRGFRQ

| Structure (SMILES) | cell count [1] | inhibition [1] | inhibition of aggregation [2] | nuclei count [2] [%] | inhibition [3] | nuclei count [3] [%] | fluorescence slope [4] | NADPH fluorescence slope [5] | slope [6] | inhibition [7] | inhibition [8] |
| --- | --- | --- | --- | --- | --- | --- | --- | --- | --- | --- | --- |
| CCOC(=O)N1CCN(CCC(=O)c2ccc(Cl)cc2)CC1 | 533 | -10.6% (inactive) | -1.1% (inactive) | 116 | -30.8% (inactive) | 69.7 | -0.611 (inactive) | -3.9e-05 (inactive) | 0.00547 (inactive) | 2.5% (inactive) | 2.89% (inactive) |
| CCCCCn1c(CN2CCN(C)CC2)nc2c1c(=O)n(C)c(=O)n2C | 521 | -1.4% (inactive) | -17.1% (inactive) | 95.8 | 0.3% (inactive) | 93.2 | -0.571 (inactive) | -3e-06 (inactive) | 0.00637 (inactive) | 1.18% (inactive) | 43.6% (inactive) |
| Cc1cc(NC(=O)c2cccc(S(=O)(=O)N3CC(c4ccccc4)CC3=O)c2)no1 (centres undefined) | 873 | -1.2% (inactive) | 2.3% (inactive) | 107 | -44.9% (inactive) | 121 | -0.562 (inactive) | -5.1e-05 (inactive) | 0.00664 (inactive) | 8.54% (inactive) | 25.9% (inactive) |
| CCOC(=O)N1CCC(NC(=O)Cn2c3c(c(-c4ccccc4Cl)cc2=O)CCC3)CC1 | 528 | -3.3% (inactive) | 4.5% (inactive) | 98.3 | -105% (inactive) | 120 | -0.54 (inactive) | -2.2e-05 (inactive) | 0.00573 (inactive) | 9.23% (inactive) | 30.1% (inactive) |
| Cc1nn(C(=O)c2ccoc2C)c(N)c1-c1ccccc1 | 764 | -1.1% (inactive) | -13.8% (inactive) | 132 | -25.3% (inactive) | 116 | -0.534 (inactive) | -4.2e-05 (inactive) | 0.007 (inactive) | -27.9% (inactive) | -123% (inactive) |
| CC(=O)c1ccc(NS(=O)(=O)c2ccccc2)cc1 | 554 | -4.8% (inactive) | 0.4% (inactive) | 62.8 | -59.1% (inactive) | 92.5 | -0.467 (inactive) | 3.9e-05 (inactive) | 0.00323 (inactive) | -17.2% (inactive) | 7.05% (inactive) |
| COc1ccccc1CNC(=O)Nc1cccs1 | 546 | -6.3% (inactive) | 9.4% (inactive) | 118 | -30.8% (inactive) | 123 | -0.45 (inactive) | 8.3e-06 (inactive) | 0.0111 (inactive) | -0.521% (inactive) | -0.402% (inactive) |
| COc1ccc(NC(=O)CS(=O)CC(=O)Nc2cc(Cl)ccc2OC)cc1 (centres undefined) | 485 | 10.5% (inactive) | 5.3% (inactive) | 71.7 | -34.6% (inactive) | 96 | -0.362 (inactive) | -6.2e-05 (inactive) | 0.00691 (inactive) | 13.1% (inactive) | 28.4% (inactive) |
| CCOC(=O)C1=C(C)Nc2nnnn2C1c1c[nH]c2ccccc12 (centres undefined) | 498 | 0.6% (inactive) | 1.4% (inactive) | 47.3 | -59.7% (inactive) | 101 | -0.612 (inactive) | -1.2e-05 (inactive) | 0.00469 (inactive) | 7.12% (inactive) | 8.76% (inactive) |
| O=C(COc1ccc(=O)n(-c2ccccc2)n1)Nc1ccccc1 | 600 | 8% (inactive) | -6.4% (inactive) | 114 | 23.8% (inactive) | 119 | -0.471 (inactive) | 7.6e-06 (inactive) | 0.00619 (inactive) | 9.72% (inactive) | 23.6% (inactive) |
| COc1cc(NC(=O)CSCc2cnn(-c3ccccc3)c2-n2cccc2)cc(OC)c1 | 662 | 6.1% (inactive) | 9.3% (inactive) | 97.9 | -32% (inactive) | 98.1 | -0.315 (inactive) | -7.1e-05 (inactive) | 0.00868 (inactive) | 15.7% (inactive) | 11.2% (inactive) |
| C(=N\c1c(-c2ccccc2)nc2n1CCS2)/c1ccccc1 | 594 | -22.1% (inactive) | -0.7% (inactive) | 86 | 18.8% (inactive) | 43.9 | -0.458 (inactive) | -3.7e-05 (inactive) | 0.00231 (inactive) | 0.61% (inactive) | 10.6% (inactive) |
| CCOc1cc2[nH]c(=O)n(CCC(=O)NCCc3ccc(OC)c(OC)c3)c(=O)c2cc1OCC | 313 | -2.1% (inactive) | -0.3% (inactive) | 103 | -19.2% (inactive) | 122 | -0.514 (inactive) | 2.8e-05 (inactive) | 0.00653 (inactive) | 8.69% (inactive) | 16.7% (inactive) |
| COCC(=O)N(Cc1cc2cc(OC)ccc2[nH]c1=O)c1ccccc1 | 412 | 4.3% (inactive) | 1.5% (inactive) | 106 | -47.1% (inactive) | 113 | -0.453 (inactive) | -5.4e-05 (inactive) | 0.00281 (inactive) | 5.46% (inactive) | 19% (inactive) |
